In the library only some 4.2% were active in any assay of this set; here they are far more common.
D1 antagonist: Antagonist of Human D 1 Dopamine Receptor: qHTS; AID 504652, 2011; activity change, negative = inhibition, % at 10 µM; actives 3.2% (n = 360,000); HEK293 TREx D1 cells, calcium flux, dopamine EC80; hits give low values; D(1A) dopamine receptor (Homo sapiens), P21728; in the data active = activity change below about -30%
Target sequence (P21728 whole entry, looked up): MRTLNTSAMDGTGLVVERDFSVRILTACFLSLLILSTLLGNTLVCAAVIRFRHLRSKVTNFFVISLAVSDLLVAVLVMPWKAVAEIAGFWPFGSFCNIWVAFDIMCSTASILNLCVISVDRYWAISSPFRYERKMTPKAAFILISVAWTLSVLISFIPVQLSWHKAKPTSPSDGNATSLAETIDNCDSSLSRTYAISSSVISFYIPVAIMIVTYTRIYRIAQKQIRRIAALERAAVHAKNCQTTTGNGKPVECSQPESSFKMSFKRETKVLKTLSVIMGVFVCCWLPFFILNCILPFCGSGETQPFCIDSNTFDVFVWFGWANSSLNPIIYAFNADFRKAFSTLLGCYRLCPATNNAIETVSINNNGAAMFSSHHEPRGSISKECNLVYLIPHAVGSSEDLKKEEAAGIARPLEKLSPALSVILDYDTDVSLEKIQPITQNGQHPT
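Compound effects on dopamine-evoked calcium signalling were measured in tetracycline-induced HEK293 Trex D1 cells. Dopamine at EC80 followed a 180 s compound pre-read, and fluorescence was tracked kinetically for 180 s more.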
D1 agonist: Allosteric Agonists of the Human D1 Dopamine Receptor: qHTS; HEK293 T-REx D1 cells, calcium flux, agonist mode; actives 1% (n = 360,000); activation, % at 2 µM; D(1A) dopamine receptor (Homo sapiens), P21728; in the data active = activation above about 30%
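Tetracycline-induced HEK293 TREx D1 cells, force-coupled to calcium signalling, were dye-loaded with a no-wash calcium kit. Compound was pin-added after a 10 s baseline. Fluorescence was read kinetically at 1 cycle/s for 180 s, with calcium rises flagged as agonism.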
TRPV1 agonist: HTS Assay for Compounds that Act as Agonists of the Vanilloid Receptor 1. AID 540275, 2011. actives 0.19% (n = 320,000). activation, % at 8.33 µM. TRPV1-expressing cells, Fluo-8 calcium influx, agonist mode. Transient receptor potential cation channel subfamily V member 1 (Homo sapiens), Q8NER1; in the data active = activation above about 80%
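Cells expressing TRPV1 were dye-loaded with Fluo-8 and read kinetically: 10 s baseline, 3 min after compound (agonist portion), then 2 min after EC20 capsaicin (allosteric enhancer portion). Calcium-bound dye fluorescence at 480/520 nm.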
TRPV1 PAM: HTS Assay for Compounds that Act as Potentiators of the Vanilloid Receptor 1. potentiation, % at 8.33 µM. TRPV1-expressing cells, Fluo-8 calcium influx, capsaicin EC20 potentiation. Transient receptor potential cation channel subfamily V member 1 (Homo sapiens), Q8NER1. actives 0.02% (n = 320,000); in the data active = potentiation above about 80%
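Cells expressing TRPV1 were dye-loaded with Fluo-8 and read kinetically: 10 s baseline, 3 min after compound (agonist portion), then 2 min after EC20 capsaicin (allosteric enhancer portion). Calcium-bound dye fluorescence at 480/520 nm.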
D1 PAM: Potentiators of Human D1 Dopamine Receptor: qHTS; D(1A) dopamine receptor (Homo sapiens), P21728; HEK293 TREx D1 cells, calcium flux, dopamine EC20 potentiation; potentiation, % at 10 µM; actives 0.036% (n = 360,000); AID 504651, 2011; in the data active = potentiation above about 30%
Large screens that a line does not name were inactive.

O=c1cc(CSc2nc3ccccc3c(=O)[nH]2)c2ccc(O)cc2o1	D1 antagonist -37
CSc1nn(Cc2cccc(Cl)c2)c(N(C(C)=O)C(C)=O)c1S(=O)(=O)c1ccccc1	D1 antagonist -61 (no result: TRPV1 agonist, TRPV1 PAM)
COc1ccc(C2C=C(c3ccccc3)Nc3nc(NC(=O)c4ccc(C)cc4)nn32)cc1 (stereo not given)	none (no result: TRPV1 agonist, TRPV1 PAM)
CC(C)Cc1ccc(C(C)C(=O)Nc2nccs2)cc1 (stereo not given)	none
COc1cc(N)c(Cl)cc1NC(=O)c1ccccc1	D1 antagonist -55
Cc1ccc(Cl)cc1N1CCN(C(=O)c2ccc3c(c2)N(Cc2ccccc2)CCS3)CC1	none (no result: TRPV1 agonist, TRPV1 PAM)
O=C(NCCc1ccccc1)c1ccnc(/C=N/O)c1	D1 antagonist -34
CS(=O)(=O)N1CCc2cc(C(=O)Nc3ccc(Cl)c(C(F)(F)F)c3)ccc21	none (no result: TRPV1 agonist, TRPV1 PAM)
O=C(N/N=C/C=C\c1ccccc1)c1cnccn1	none
COc1ccc(C(=O)NNC(=O)C(NC(=O)c2cc(OC)cc(OC)c2)C(C)C)cc1 (stereo not given)	D1 antagonist -39
CCS(=O)(=O)N1CCC(C(=O)NC2CCCCCCC2)CC1	none
COc1ccc(C)cc1S(=O)(=O)NCCC1=CCCCC1	none
COc1cccc(C2=CC(=O)C[C@H](c3ccc(Cl)cc3)C2)c1OC	none
O=C(Cn1[nH]c(=O)c2ccccc2c1=O)N1CC=C(c2ccccc2)CC1	D1 antagonist -30
Cc1ccc(CN(Cc2ccco2)c2cnc(S(C)(=O)=O)nc2C(=O)Nc2ccc(Br)cc2)o1	none (no result: TRPV1 agonist, TRPV1 PAM)
O=C(CCCN1C(=O)c2cccnc2C1=O)Nc1ccc(Br)cc1	D1 antagonist -55
CC(C)N(c1ccccc1)c1ccc(NC(=S)NCCN(C)C)cc1	D1 agonist 34.4
CN1CCN(S(=O)(=O)c2ccc(NC(=S)NC(=O)C3CCCC3)cc2)CC1	D1 antagonist -45
COc1ccc(-c2noc(-c3ccc(NCC4CCCO4)c([N+](=O)[O-])c3)n2)cc1 (stereo not given)	D1 antagonist -57.6 (no result: TRPV1 agonist, TRPV1 PAM)
CC(C)(C)NCC(O)COc1ccccc1C1CCCC1 (stereo not given)	D1 agonist 31
CCOc1ccc(S(=O)(=O)NC2CCCCCC2)cc1	none
Cc1cc2nnc(SCc3ccc(F)cc3)n2c2ccccc12	none (no result: TRPV1 agonist, TRPV1 PAM)
COc1ccc(CC2(CO)CCN(S(=O)(=O)c3sccc3C)CC2)cc1	D1 agonist 32
COc1cc(/C=C2/NC(=O)N(Cc3ccccc3F)C2=O)cc(OC)c1O	D1 antagonist -37.7
CCOc1ccccc1CNC(=O)c1cccn1-c1nnc(N2CCCC2)s1	none (no result: TRPV1 agonist, TRPV1 PAM)
O=C(CSc1nc(C2CCCCC2)nc2ccccc12)NCc1ccc2c(c1)OCO2	D1 antagonist -46, TRPV1 agonist inconclusive
CCOc1ccc(S(=O)(=O)NCCC2=CCCCC2)c2ccccc12	D1 antagonist -36
COc1ccc(/C(C)=N/NC(=O)c2nnn(-c3nonc3N)c2-c2ccccc2)cc1	D1 agonist 49.6
COc1ccc(CNC(=O)c2ccc(-c3nc(CSc4ccc(C)cc4)c(C)o3)cc2)cc1OC	none (no result: TRPV1 agonist, TRPV1 PAM)
N#CCC(=O)Nc1ccc(C(=O)OCC(=O)N=c2sccn2Cc2ccccc2Cl)cc1	D1 antagonist -46
COc1ccc(-c2nc3ccccc3c(=O)n2O)cc1	none
COc1ccc(N2CCN(S(=O)(=O)c3ccc4oc(=O)c5ncn(C)c5c4c3)CC2)cc1	none (no result: TRPV1 agonist, TRPV1 PAM)
CCCCN1C(=O)/C(=C2/Sc3ccccc3N2C)S/C1=N\c1ncn[nH]1	D1 antagonist -54
COc1ccccc1C(=O)Nc1cccc(C(=O)OCc2cc(=O)n3nc(C)sc3n2)c1	none (no result: TRPV1 agonist, TRPV1 PAM)
C/C(=N/NC(=O)c1nnn(-c2nonc2N)c1-c1ccccc1)c1ccncc1	none
